Bioassay records (PubChem)
A selection: hits, their analogues and other compounds. The true share with any hit is near 3.1%.
Statin myotox sup – suppressors of statin myotoxicity in C2C12 myotubes, primary screen, cell-based, single point, plate reader; C2C12 myotubes + simvastatin, ATP luminescence, 48 h; scaled: DMSO 0, geranylgeraniol control 100; rescue of ATP level, % at 7.49 µM; hit rate 0.78% among 330,000; AID 602340, 2012;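 active = mean ATP rescue above about 67%, or every replicate alone reaching that limit, limit read from the data, passing the limit was not always enough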;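 also: myotubes were challenged with 10 µM simvastatin during compound exposure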
miR-122 sensor – miR-122 Renilla sensor signal increase in Huh7, primary screen, miR-122 inhibitor project, cell-based, single point, plate reader. Huh7 miR-122 Renilla luciferase sensor, 48 h; neutral wells = 0, positive control = 100. activation (reporter increase), % at 12.5 µM. hit rate 0.3% among 340,000;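 active = mean replicate activation score at least 90 and every replicate individually at or above 90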;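 also: higher luciferase means less miR-122 activity so hits act as miR-122 inhibitors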
INS-1E GSIS act – GLuc luminescence reporter in INS-1E cells, primary screen for activators of glucose-dependent secretion of insulin. INS-1E GLuc reporter insulin secretion, 2-3 h. activation, % at 16.6 µM. hit rate 0.61% among 370,000;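 active = lowest replicate activation of at least 40%, so every replicate reaches that level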;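 also: 0% = median of neutral control wells and 100% = median of IBMX positive control wells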
PAX8 inh HTS – inhibitors of PAX8-driven TPO luciferase reporter, primary screen, RMG-I cells, single concentration. SteadyGlo, 24 h. inhibition, % at 12.6 µM. hit rate 1.2% among 360,000. AID 652154, 2013;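 active = mean replicate inhibition at least 60% with every replicate also reaching 60%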;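 also: luciferase light reporting Pax8 driven TPO promoter activity; plate controls were median of neutral control wells for no effect and mitoxantrone controls for full effect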
EWS-Fli inh – EWS/Fli-driven NR0B1 reporter inhibitors, primary screen, A673 cells, NR0B1 luciferase, luminescence, MLPCN library; viability-normalised; inhibition, % at 12.6 µM; hit rate 0.67% among 350,000; AID 651661, 2012;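 active = mean inhibition of at least 50% after viability correction, with every replicate also passing that limit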;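 also: firefly luciferase signal divided by Alamar Blue viability fluorescence both relative to DMSO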
HIV Env fusion – inhibitors of HIV-1 Env-driven cell-cell fusion, primary screen, HeLa-JRFL effector, CEM21 target cells, luciferase. AID 651610, 2012. inhibition, % at 12.3 µM. hit rate 1.1% among 360,000;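 active = mean replicate inhibition score of at least 50 and every replicate individually at or above 50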;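 also: 0% = plate neutral controls and 100% = maraviroc near 300 nM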
Starred values were filed as active, the others as inactive; ! = not active in a repeat; [ ] = another dose, or the depositor's remark.

Screening COc1ccc(CCNC(=O)CCNC(=O)c2ccco2)cc1OC returned Statin myotox sup 9, INS-1E GSIS act 38, PAX8 inh HTS 0 and HIV Env fusion -17.
CCCCCCn1c(SCC(C)C)nc2c1c(=O)[nH]c(=O)n2C was read as Statin myotox sup 41, miR-122 sensor 1 and INS-1E GSIS act 71*.
Screening COC(=O)C[C@@H]1CC[C@H]2[C@@H](COc3ccc(NC(=O)Nc4ccc(C#N)cc4)cc3C(=O)N2C)O1 returned Statin myotox sup -16, miR-122 sensor -3[16.7 µM], INS-1E GSIS act -10, PAX8 inh HTS 3, EWS-Fli inh 13 and HIV Env fusion -14[16.7 µM].
Screening COc1ccc(CN(C)C[C@@H]2OCCCC[C@@H](C)Oc3ccc(NC(=O)NC(C)C)cc3C(=O)N([C@@H](C)CO)C[C@@H]2C)cc1 returned Statin myotox sup 22, miR-122 sensor 1[16.7 µM], INS-1E GSIS act -2, PAX8 inh HTS -8, EWS-Fli inh 0 and HIV Env fusion -10[16.7 µM].
Cc1cccc(-c2ccc([C@H]3[C@H](CO)N4C(=O)CN(C(=O)c5ccccc5)C[C@@H]34)cc2)c1 was read as INS-1E GSIS act -9, PAX8 inh HTS -2 and EWS-Fli inh 3.
`COc1ccc(C)cc1S(=O)(=O)Nc1ccccc1C` gave Statin myotox sup 24 and miR-122 sensor 74.
`COc1ccc(Br)cc1S(=O)(=O)Nc1ncccc1C` gave INS-1E GSIS act 3, PAX8 inh HTS -12, EWS-Fli inh -7 and HIV Env fusion 9.
For C[C@@H]1CN([C@H](C)CO)C(=O)c2cc(NC(=O)Nc3ccc(C(F)(F)F)cc3)ccc2O[C@@H](C)CCCCO[C@H]1CN(C)Cc1ccc(Cl)c(Cl)c1 the results were Statin myotox sup -250, miR-122 sensor 3[16.7 µM], INS-1E GSIS act 8, PAX8 inh HTS 91*, EWS-Fli inh 1 and HIV Env fusion 2[16.7 µM].
Cc1cc(C)c(C#N)c(SCc2nnc(-c3ccccc3[N+](=O)[O-])o2)n1 was read as Statin myotox sup -5, miR-122 sensor 5, INS-1E GSIS act -5, PAX8 inh HTS -192, EWS-Fli inh -64 and HIV Env fusion -175.
Screening COc1ccccc1C(CCNCc1ccccc1)c1ccc(OC(C)C)cc1 (configuration not stated) returned Statin myotox sup -13, miR-122 sensor 11, INS-1E GSIS act -25, PAX8 inh HTS 2, EWS-Fli inh 22 and HIV Env fusion 22.
For CC(C)CC(N)c1csc(NC(=O)NCCc2ccccc2)n1 (configuration not stated) the results were Statin myotox sup -7, miR-122 sensor 2, PAX8 inh HTS 4, EWS-Fli inh 10 and HIV Env fusion 4.
C[C@H](CO)N1C[C@H](C)[C@H](CN(C)Cc2ccccc2)Oc2ccc(NC(=O)Nc3cccc4ccccc34)cc2CC1=O was read as Statin myotox sup -5, miR-122 sensor 0[16.7 µM], INS-1E GSIS act -4, PAX8 inh HTS 24, EWS-Fli inh 2 and HIV Env fusion 60*[16.7 µM].
For Nc1ncnc2c1ncn2[C@@H]1O[C@H](CO)[C@@H](O)[C@@H]1O the results were Statin myotox sup -7, miR-122 sensor 1, INS-1E GSIS act 2, PAX8 inh HTS 11 and EWS-Fli inh 7.
Screening C[C@H](CO)N1C[C@H](C)[C@H](CN(C)CC2CC2)Oc2ccc(NC(=O)C3CC3)cc2CC1=O returned Statin myotox sup 6, miR-122 sensor 14[16.7 µM], INS-1E GSIS act 6, PAX8 inh HTS 4, EWS-Fli inh 10 and HIV Env fusion 8[16.7 µM].
Screening C[C@H]1CN([C@@H](C)CO)C(=O)c2cc(NS(C)(=O)=O)ccc2O[C@@H]1CN(C)CC1CCCCC1 returned Statin myotox sup 7, miR-122 sensor 3[16.7 µM], INS-1E GSIS act -5, PAX8 inh HTS -6, EWS-Fli inh -1 and HIV Env fusion -8[16.7 µM].
`C[C@@H](O)C#Cc1ccc([C@H]2[C@H]3CN(C(=O)c4ccncc4)CCCCN3[C@H]2CO)cc1` gave Statin myotox sup 9, miR-122 sensor 3[16.7 µM], INS-1E GSIS act 19, PAX8 inh HTS 16 and EWS-Fli inh 4.
COc1ccc2c3c(n(C)c2c1)[C@@H](CO)N(C)CC31CN(S(=O)(=O)c2cccc(F)c2)C1 was read as INS-1E GSIS act -7 and EWS-Fli inh 6.
CC(C)CC#Cc1ccc2c(c1)O[C@@H](CN(C)C(=O)C1CCCCC1)[C@H](C)CN([C@@H](C)CO)S2(=O)=O was read as Statin myotox sup -14, miR-122 sensor 7[16.7 µM], INS-1E GSIS act 35, EWS-Fli inh 15 and HIV Env fusion 57*[16.7 µM].
`COc1ccc(-c2cc(C(=O)Nc3cc(OC)cc(C(=O)Nc4cccc(C(F)(F)F)c4)c3)[nH]n2)cc1` gave Statin myotox sup -32, miR-122 sensor -3, INS-1E GSIS act -9, PAX8 inh HTS 72*!, EWS-Fli inh 2 and HIV Env fusion 16.
`COC(=O)C1=C(SC)N(c2ccccc2)C(c2ccccc2)CC1=O` (configuration not stated) gave INS-1E GSIS act 4, PAX8 inh HTS 91* and EWS-Fli inh 7.
`C[C@@H]1CCCCO[C@H](CN(C)C(=O)Nc2ccc3c(c2)OCO3)[C@@H](C)CN([C@@H](C)CO)C(=O)c2cc(NS(C)(=O)=O)ccc2O1` gave miR-122 sensor -4[16.7 µM], INS-1E GSIS act 10, EWS-Fli inh -4 and HIV Env fusion -62[16.7 µM].
For Cc1noc(C)c1S(=O)(=O)N(C)C[C@@H]1OCCCC[C@H](C)Oc2ccc(NS(=O)(=O)c3ccc(Cl)cc3)cc2C(=O)N([C@H](C)CO)C[C@@H]1C the results were miR-122 sensor -11[16.7 µM], INS-1E GSIS act -11, PAX8 inh HTS 87*, EWS-Fli inh 13 and HIV Env fusion -37[16.7 µM].
Screening Cc1ccccc1-c1ccc([C@@H]2[C@@H](CO)N3CCCCN(C(=O)NC4CCCC4)C[C@H]23)cc1 returned Statin myotox sup -21, miR-122 sensor 1[16.7 µM], INS-1E GSIS act -22, PAX8 inh HTS 82* and EWS-Fli inh 21.
For CN(C)c1ccc2c(c1)[C@@H]1C[C@H](CC(=O)NCc3ccccc3F)O[C@H](CO)[C@@H]1O2 the results were INS-1E GSIS act 1.
